In PubChem BioAssay (NCI):
The panel holds about 83,000 compounds, 20% with a hit somewhere; the sample as a whole holds those more often.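 Treatment: one concentration, 48 hours, 96-well format. Scoring: percent growth, with anything below 10 considered active.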 The source made the active and inactive calls.

Tested on: HL-60(TB) leukemia
Test: NCI-60 one-dose screen, 48 h (100 = growth as untreated, 0 = no growth, -100 = all killed)
Conditions: 10 µM unless noted

Compound | growth
O=C(c1ccc(F)c(Cl)c1)N1c2ccccc2Sc2ccccc21 | 30.8% (inactive)
C(=N\Nc1nnc2n1N=C(c1ccccc1)CS2)/c1ccc(OCc2ccccc2)cc1 | 97.6% (inactive)
CC(N)C(=O)NNc1n[nH]c(=S)n1N (stereo not given) | 101% (inactive)
Cc1nc2cc(Nc3nc(Cl)nc(Nc4ccc(F)cc4)n3)ccc2n1Cc1ccccc1 | 53.2% (inactive)
O=C1NC(=C(Cl)Cl)/C(=N\S(=O)(=O)NCc2ccccc2)N1 | 97% (inactive)
Nc1nc(N)c(-c2ccc(Cl)cc2)c(/C=C/c2ccc([N+](=O)[O-])cc2)n1 | 47.8% (inactive)
CC1=C([Se]CC(OC(=O)[C@@H](CSSC(C)(C)C)NC(=O)OC(C)(C)C)C(=O)NC(C)(C)C)C(=O)c2ccccc2C1=O (stereo not given in full) | -2.66% (active)
COc1ccc(-c2cn(Cc3ccc4c(Br)cc(Br)c(O)c4n3)nn2)cc1 | 48.6% (inactive)
O=C(/C=C/c1ccccc1)c1ccccc1O | 24.1% (inactive)
C=C1CCC2C(C)(COC(=O)CC)C(OC(=O)CC)CCC2(C)C1C/C=C1/C(=O)OCC1OC(=O)CC (stereo not given) | -43.8% (active)
Cc1sc2nc(NCc3ccccc3)[nH]c(=O)c2c1C | 22.4% (inactive)
CSc1nc(-c2ccc(F)cc2)c(C#N)c(N2CCOCC2)n1 | 79.6% (inactive)
Brc1ccc(Nc2nc3ccccc3nc2Nc2ccc(Br)cc2)cc1 | -12.3% (active)
COc1cc2ncnc(Nc3ccc4c(cnn4C(=O)Nc4ccccc4)c3)c2cc1OC | 83.5% (inactive)
CN(C)CCC(CCN(C)C)(C(=O)O)c1ccccc1 | 101% (inactive)
CC(=O)Oc1ccccc1C(=O)Nc1ncc([N+](=O)[O-])s1 | -43.8% (active)
COc1ccc(-c2cncn2-c2ccc(-c3nc4cc(OC)c(OC)c(OC)c4s3)cc2)cc1N | 27.8% (inactive)
c1ccc2c(N=NSc3ncnc4nc[nH]c34)c3ccccc3nc2c1 | -5.76% (active)
Oc1ccc(N=Cc2ccc(OCc3ccccc3)cc2)cc1 | 104% (inactive)
O=C1Nc2ccccc2/C1=C/c1cccn1CCCCCCn1c2ccccc2c(=O)c2ccccc21 | 54.5% (inactive)

Compound | growth
O=S(=O)(Cc1ccccc1)c1nc2ccccc2s1 | 16.9% (inactive)
COc1ccc(C2Nc3nc(OC)n(C)c(=O)c3N=C3c4ccccc4C(=O)C32)cc1 (stereo not given) | 67.1% (inactive)
N=C(N)c1ccc(-c2ccc(-c3cccs3)s2)nc1 | -32.1% (active)
Nc1n[nH]c2cccc(C#Cc3cccc(C(=O)Nc4cc(CN5CCOCC5)cc(C(F)(F)F)c4)c3)c12 | 16.6% (inactive)
Cc1ccc2c(c1)=C/C(=C\c1cc(-c3ccccc3)[nH]c1O)C(=O)N=2 | -4.3% (active)
COc1ccc(Nc2nc(Nc3cc(C)[nH]n3)c3cc(OC)c(OC)cc3n2)cc1 | -50.5% [20 µM] (active)
c1cncc(-c2csc(-c3c[nH]c4ccccc34)n2)c1 | 91.9% (inactive)
c1cc[n+](Cc2c3ccccc3cc3c2ccc2ccccc23)cc1 | 36% (inactive)
O=C(NNC(=O)N1c2ccccc2C=Cc2ccccc21)c1ccccc1 | 98.8% (inactive)
Clc1nc2ccc(Br)cc2cc1-c1nc2ccccc2[nH]1 | 87.6% (inactive)
Cc1cc(Cl)cc(Cc2cc(Cl)cc(C)c2O)c1O | -27.9% (active)
COc1ccc(C(=O)c2sc3nc(-c4cccs4)ccc3c2N)cc1OC | 23.3% (inactive)
COc1cccc(-n2cc(-c3nc(Cl)c4ccccc4n3)nn2)c1 | 97.3% (inactive)
COc1ccc(-c2nnc(N3CCN(C(=O)CN4CCN(c5ccc(Cl)cc5)CC4)CC3)nc2-c2ccc(OC)cc2)cc1 | -37.4% (active)
C[C@H](C(=O)N(CCc1ccc(Cl)c(Cl)c1)Cc1cncs1)[C@@H]1CC[C@H](C[C@H](C)n2cc(CN3CCC(c4ccc(Cl)cc4)CC3)nn2)O1 | -71.2% (active)
Cc1cc(Nc2nc(-c3ccncc3)nc3ccccc23)n[nH]1 | 49.1% (inactive)
CCn1cc(C(=O)N/N=C/c2cccc(F)c2)c(=O)c2cc(F)c(N3CCNC(C)C3)c(F)c21 (stereo not given) | 65.5% (inactive)
CCOC(=O)c1cc(C(=O)c2ccc(OC)c(OC)c2)n2c1ccc1ccc3cccnc3c12 | 3.73% (active)
Nc1n[nH]c2ccc([C@@H]3Nc4cc5[nH]ncc5cc4[C@H]4C5CCC(C5)[C@@H]34)cc12 (stereo not given in full) | -8.95% (active)
C=C(C)[C@@H]1CC[C@]2(C(=O)O)CC[C@]3(C)[C@H](CC[C@@H]4[C@@]5(C)C/C(=C/c6ccco6)C(=O)C(C)(C)[C@@H]5CC[C@]43C)[C@@H]12 | -17.2% [100 µM] (active)
